Source: ChEMBL document CHEMBL1857833, “Screening and optimization of specific chemical series against human African Trypanosomiasis (HAT)”
The whole screen tested about 4,400 compounds, of which about 390 (8.9%) showed an effect of 50% or more. What follows is part of a selection rich in strong results, with near analogues and random picks from the rest.

The compounds below were run on Trypanosoma brucei (assay: DNDI: Inhibition of Human African Trypanosomiasis, SBRI 427, in vitro at 2 ug.mL-1).
Format: functional

SMILES | % inhibition [%]
CC(C)(C)COc1ncccc1/C(=N/O)NCC1CCCO1 (stereo not given) | 4
COc1ccc(Oc2ncccc2/C(=N/O)NCc2ccc(C)o2)cc1 | 5
CN(Cc1cccnc1)/C(=N\O)c1ccc(Oc2cc(Cl)ccc2Cl)nc1 | -14
Cc1ccccc1-c1nc(CN(CCC#N)Cc2ccccc2)co1 | -5
Cc1ccc(/C(=N/O)NCc2ccccn2)c(OCc2cccc(F)c2)n1 | -1
Cc1ccc(Oc2cc(/C(=N/O)NCC(C)(C)C)ccn2)c(C)c1 | 96
CN(Cc1ccco1)/C(=N\O)c1cccnc1Oc1ccc2c(c1)CCCC2 | -1
Cc1cc(Oc2ccc(/C(=N/O)NC3CCCCC3)cn2)cc(C(C)C)c1 | 17
Cc1cccc(Oc2ccc(/C(=N/O)NC(C)C)cn2)c1 | 8
Cc1ccc(/C(=N/O)NC2CCc3ccccc32)c(Oc2c(F)c(F)cc(F)c2F)n1 (stereo not given) | 7
CCCC(CCC)NCc1coc(-c2ccccc2OCC)n1 | 98
Cc1ccc(Oc2nc(C)ccc2/C(=N/O)NCC(C)(C)C)c(C)c1 | 11
COc1cccc(OC)c1CNCc1coc(-c2ccc(C)cc2)n1 | 22
Cc1cc(C)cc(CN/C(=N\O)c2ccc(Oc3ccc4oc5ccccc5c4c3)nc2)c1 | 32
COc1ccc(Oc2nc(C)ccc2/C(=N/O)NCc2ccccc2F)cc1 | -6
COc1ccc(-c2nc(CN3CCN(c4ccccc4OC)CC3)co2)cc1 | 13
CC1CC(C)CN(/C(=N\O)c2ccnc(Oc3cccc(C(C)C)c3)c2)C1 (stereo not given) | 58
CCCN/C(=N\O)c1cccnc1Oc1ccccc1 | 8
c1csc(-c2nc(CNCC3CCCO3)co2)c1 (stereo not given) | 2
COCCN(CCOC)Cc1coc(-c2cccc(C)c2)n1 | 13
CC(C)COc1ncccc1/C(=N/O)N1CCN(c2ccc(F)cc2)CC1 | 0
CCOc1ccc(-c2nc(CN3CCN(c4cccc(Cl)c4)CC3)co2)cc1 | -2
CCOc1cccc(-c2nc(CNCCC3CCCN3C)co2)c1 (stereo not given) | 99
COc1ccc(-c2nc(CNC(C)c3cccc4ccccc34)co2)cc1 (stereo not given) | 13
CN(C)CCN(Cc1ccccc1)Cc1coc(-c2ccc(Br)cc2)n1 | 23
CSc1ccc(Oc2ccc(/C(=N/O)NCc3ccccc3F)cn2)cc1 | 95
CCOc1ccc(Oc2cc(/C(=N/O)NCc3ccc(C)o3)ccn2)cc1 | 24

SMILES | % inhibition [%]
Cc1ccc(Oc2nc(C)ccc2/C(=N/O)N(C)C2CCCCC2)c(C)c1 | 18
COc1ccc(CCN(C)Cc2coc(-c3cc(OC)c(OC)c(OC)c3)n2)cc1OC | 9
Cc1cccc(Oc2nc(C)ccc2/C(=N/O)NCC(C)(C)C)c1 | 100
COC[C@H]1CCCN1Cc1coc(-c2ccc(O)cc2)n1 | 16
CCC(CC)N/C(=N\O)c1ccc(Oc2cc(Cl)ccc2Cl)nc1 | 84
Cc1cccc(Oc2ccc(/C(=N/O)NC3CC(C)CC(C)(C)C3)cn2)c1 (stereo not given) | 47
COc1ccc(Oc2ncccc2/C(=N/O)NCC2CCCO2)cc1 (stereo not given) | -15
COc1ccc(-c2nc(CNCc3c(OC)cccc3OC)co2)cc1 | 17
COc1ccc(NCc2coc(-c3cccc(OC)c3)n2)cc1 | 8
COc1ccc(Oc2cc(/C(=N/O)NC3CCCCC3)ccn2)cc1 | 100
Cc1cc(C)cc(Oc2ccc(/C(=N/O)NC3CCc4ccccc43)cn2)c1 (stereo not given) | 12
O/N=C(\NCC1CC1)c1cccnc1Oc1ccc(F)cc1 | 97
COC[C@H]1CCCN1Cc1coc(-c2ccc(C)cc2)n1 | -9
CC(C)c1ccc(Oc2ncccc2/C(=N/O)NCc2cccs2)cc1 | 100
COc1ccc(CN/C(=N\O)c2cccnc2Oc2ccccc2OC(C)C)cc1 | -18
Cc1cc(C)cc(Oc2nc(C)ccc2/C(=N/O)NCCN2CCOCC2)c1 | 15
CCN(CC)CCCNCc1coc(-c2ccc(F)cc2)n1 | -8
COc1cccc(-c2nc(CN(C)Cc3cc(OC)c(OC)c(OC)c3)co2)c1 | -4
Cc1ccc(/C(=N/O)n2nc(C)cc2C)c(Oc2ccc3ccccc3c2)n1 | 6
O/N=C(\NC1CCCC1)c1cccnc1OCc1ccccc1 | 53
CCCCN(CCC#N)Cc1coc(-c2ccccc2OCC)n1 | -9
COc1ccc(OC)c(NCc2coc(-c3ccco3)n2)c1 | -5
Cc1ccc(-c2nc(CNCc3ccccc3)co2)cc1 | -10
c1ccc2c(-c3nc(CNCCCN4CCOCC4)co3)cccc2c1 | 30
Cc1ccc(-c2nc(CNc3cc[nH]n3)co2)cc1 | 10
CCOc1ccc(-c2nc(CN(C)CCc3ccc(OC)c(OC)c3)co2)cc1 | -3
COc1ccc(Oc2ncccc2/C(=N/O)NCc2ccco2)cc1 | -14

SMILES | % inhibition [%]
CCOc1ccc(-c2nc(CN(CC)C(C)(C)C)co2)cc1 | 6
CCOc1ccc(Oc2cc(/C(=N/O)N3Cc4ccccc4C3)ccn2)cc1 | 3
Cc1ccc(/C(=N/O)NC2CCCCC2)c(Oc2cccc(C(C)C)c2)n1 | 22
Brc1ccc(-c2nc(CN3CCCC3)co2)cc1 | 1
CCOc1ccccc1CN/C(=N\O)c1cccnc1Oc1ccc(F)cc1 | 5
CC(NCc1coc(-c2ccccc2Cl)n1)c1ccccc1 (stereo not given) | 9
Fc1ccc(-c2nc(CNC3CCN(Cc4ccccc4)CC3)co2)cc1 | -17
Cc1cccc(-c2nc(CNCC(F)(F)F)co2)c1 | -2
COCC(C)N/C(=N\O)c1cccnc1Oc1ccc(OC)cc1 (stereo not given) | -10
CC(=O)c1ccc(N2CCN(Cc3coc(-c4ccc(F)cc4)n3)CC2)cc1 | -5
CCC(CC)N/C(=N\O)c1cccnc1OCC1CCCCC1 | 98
O/N=C(/c1cccnc1Oc1ccccc1Cl)N1CCN(C2CCCC2)CC1 | -2
Cc1ccc(-c2nc(CNC(C)(C)CC(C)(C)C)co2)cc1 | 19
CC1CC(N/C(=N\O)c2cccnc2Oc2ccc(C(C)C)cc2)CC(C)(C)C1 (stereo not given) | 98
Cc1ccc(/C(=N/O)NCC2CC2)c(Oc2cccc3c2CCCC3)n1 | -5
c1ccc(-c2nc(CN3CCN(C4CCCCC4)CC3)co2)cc1 | -4
O/N=C(/c1cccnc1OCc1ccccc1F)N1CCCc2ccccc21 | -20
CN(/C(=N\O)c1ccnc(Oc2cccc3c2CCCC3)c1)C1CCCCC1 | 14
c1ccc2c(CNCc3coc(-c4cccc5ccccc45)n3)cccc2c1 | 14
Clc1ccc(-c2nc(CNCCCn3ccnc3)co2)c(Cl)c1 | 86
CCOc1ccccc1-c1nc(CN(CC)C2CCN(Cc3ccccc3)C2)co1 (stereo not given) | -5
O/N=C(/c1ccc(Oc2ccc(Cl)cc2)nc1)n1ccnc1 | 0
CN1CCCC1CCNCc1coc(-c2ccccc2Br)n1 (stereo not given) | 57
CN(Cc1coc(-c2ccccc2Cl)n1)C1CCN(Cc2ccccc2)C1 (stereo not given) | -15
O/N=C(\NCC1CCCCC1)c1ccc(Oc2ccc(F)cc2)nc1 | 28
FC(F)(F)c1ccc(-c2nc(CN3CCN(C(c4ccccc4)c4ccccc4)CC3)co2)cc1 | -3
CCOc1ccccc1-c1nc(CN2CCC3(CC2)OCCO3)co1 | 1

SMILES | % inhibition [%]
c1ccc(CN2CCC(NCc3coc(-c4cccc5ccccc45)n3)C2)cc1 (stereo not given) | 14
Cc1ccc(/C(=N/O)NCc2cccnc2)c(Oc2cccc(F)c2)n1 | 5
CC(C)c1nccn1Cc1coc(-c2ccc(Cl)cc2Cl)n1 | -20
CCOc1ccccc1-c1nc(CNC2C[C@@H]3C[C@H]([C@H]2C)C3(C)C)co1 (stereo not given in full) | 101
COc1cc(-c2nc(CN3CCCCC3C)co2)cc(OC)c1OC (stereo not given) | -4
CN(Cc1coc(-c2cccc3ccccc23)n1)C1CCCCC1 | 82
COc1ccccc1CN/C(=N\O)c1ccc(C)nc1Oc1ccc(C)cc1C | 40
COC(=O)C1CCN(/C(=N\O)c2ccc(C)nc2Oc2ccc3ccccc3c2)CC1 | 19
O/N=C(/c1cccnc1Oc1ccc(F)cc1)N1CCCCCC1 | 1
COc1ccc(Oc2cc(/C(=N/O)N3CCC=N3)ccn2)cc1 | 39
COc1ccc(Oc2ncccc2/C(=N/O)Nc2ccc(C(C)C)cc2)cc1 | -14
CCC(C)(C)N/C(=N\O)c1ccc(Oc2ccc3oc4ccccc4c3c2)nc1 | 97
CC(C)c1ccc(Oc2ncccc2/C(=N/O)N(C)Cc2ccco2)cc1 | 75
CCCCN(CC)Cc1coc(-c2cccc(OC)c2)n1 | -18
COc1ccc(Oc2nc(C)ccc2/C(=N/O)NCC2CC2)cc1 | 24
Cc1ccc(Oc2nc(C)ccc2/C(=N/O)N2CCCCC2)c(C)c1 | 0
Cc1ccc(CN/C(=N\O)c2cccnc2Oc2c(F)cccc2F)o1 | 0
O/N=C(\NC1CCC1)c1cccnc1OCC1CCCCC1 | 99
COc1ccc(CN/C(=N\O)c2cccnc2OCC(C)C)cc1 | -1
Cc1ccc(/C(=N/O)Nc2ccc(C(C)C)cc2)c(Oc2cccc(F)c2)n1 | 16
CC1CC(N/C(=N\O)c2cccnc2Oc2ccccc2OC(C)C)CC(C)(C)C1 (stereo not given) | 99
Cc1ccc(/C(=N/O)NCC2CCCCC2)c(Oc2ccc(Cl)cc2)n1 | -11
COc1ccccc1Oc1ncccc1/C(=N/O)NC1CCCC1 | 99
Cc1ccc(/C(=N/O)N2CCCc3ccccc32)c(Oc2ccc(F)c(F)c2)n1 | 21
